The whole screen tested about 420,000 compounds, of which about 50,000 (12%) were called active. Another 26% or so got no clear call; they are omitted. For the sample, actives were picked, then their nearest neighbours and some compounds at random. Values without a mark were called inactive. Calls follow the shape of the dose curve; as a rule, active = well fitted inhibition curve with a large enough effect; inconclusive = small, poorly fitted or top-dose-only effect; inactive = flat fitted curve, though single readings scatter.
assay: qHTS for Inhibitors of human tyrosyl-DNA phosphodiesterase 1 (TDP1): qHTS in cells in presence of CPT; details: chicken DT40 Tdp1-/-;hTDP1 cells + 20 nM CPT, ATP luminescence, 48 h; series mostly up to 46.2 µM; activity change, negative = growth inhibition: at the top concentration; also: nearly all actives have a fitted effect of over 55% in size
Summary of the method: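 Cell growth measured by CellTiter-Glo luminescence after a minimum 48 h, 37 C compound exposure with 20 nM CPT in Tdp1-knockout DT40 cells stably expressing hTDP1, seeded 400/well; qHTS titration format.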
% is scaled to controls: 0 for no effect and ±100 for the full control effect; potency is read from the fitted curve at half-maximal effect.

| Compound | activity change, negative = growth inhibition [%] | Potency |
| --- | --- | --- |
| Cc1cc(C(=O)Nc2c(C)nn(Cc3ccccc3)c2C)on1 | 2.52 | – |
| CC(C)(C)N(Cc1ccccc1)C(=O)c1ccncc1 | -16.6 | – |
| CC(NC(=O)CCCC1CCCCC1)c1ccc(S(N)(=O)=O)cc1 (centres undefined) | 9.33 | – |
| O=S(=O)(Nc1ccc2ccccc2c1)N1CCCCC1 | -17 | – |
| COc1ccccc1/C=N/Nc1nc(C)c(C(C)=O)s1 | -19.1 | – |
| COc1ccc(/C=C(/NC(=O)c2ccccc2)C(=O)Nc2cccc(C(=O)O)c2)cc1 | 2.84 | – |
| CC(Sc1nc2c([nH]c3ccccc32)c(=O)n1C)c1ccccc1 (centres undefined) | – | 11.6 µM (active) |
| CC(=O)Nc1nc(C)c(-c2csc(Nc3ccc(S(N)(=O)=O)cc3)n2)s1 | -24.8 | – |
| CC(=O)c1cccc(NC(=S)N2CCCC2)c1 | 48.5 | – |
| COc1cc(CN2CCNC(=O)C2CC(=O)NCCc2ncccc2C)cc(OC)c1 (centres undefined) | 26.1 | – |
| CC(C)(C)C(=O)CSc1nc2ccccc2o1 | 10.3 | – |
| CCCCCn1c(=O)[nH]c2cc(C(=O)Nc3ccc(F)cc3)ccc2c1=O | – | 20.6 µM (active) |
| Cc1cccnc1NC(=O)CSc1nnc(COc2ccc(C(C)C)cc2)n1C | -14 | – |
| OC(CNC1CCCC1)COc1ccc(F)cc1 (centres undefined) | -16.4 | – |
| COc1ccc(NC(=O)NN2CCN(C)CC2)c(OC)c1 | 2.16 | – |
| COc1ccc(OCC(O)CN(C)C(=O)C(C)Oc2ccccc2)cc1 (centres undefined) | -25.8 | – |
| COc1ccc2[nH]c(=O)c(-c3noc(-c4ccc(F)cc4)n3)cc2c1 | -1.15 | – |
| NC(=O)COC(=O)c1sc2cc(F)ccc2c1Cl | 1.25 | – |
| O=C(Cc1ccccc1)N1N=C(c2ccncc2)CC1(O)C(F)(F)F (centres undefined) | 4.64 | – |
| CC1Cc2ccccc2N1S(=O)(=O)c1cccc(C(=O)OCC(=O)N2CCOCC2)c1 (centres undefined) | -10.9 | – |
| Cc1ccc(OC(=O)c2cncc(Br)c2)c(C)c1 | -11.9 | – |
| CCCc1cc(=O)oc2c(C)c(OCC(=O)NCc3ccccn3)ccc12 | -14.6 | – |
| Nc1ccccc1SCc1cc([N+](=O)[O-])cc2c1OCOC2 | -9.92 | – |
| Cc1ccccc1NC(=O)c1c(NC(=O)c2ccccc2F)sc2c1CCC(C)C2 (centres undefined) | 6.23 | – |
| CCOCCOCCC(C(=O)O)P(=O)(c1ccccc1)c1ccccc1 (centres undefined) | -9.55 | – |
| CCc1ccc(OCCCn2c(CCCNC(=O)C3CCCCC3)nc3ccccc32)cc1 | – | 8.91 µM (active) |

| Compound | activity change, negative = growth inhibition [%] | Potency |
| --- | --- | --- |
| CCC(C)(C)n1nnnc1C(c1ccc(OC)c(OC)c1)N1CCN(C(=O)c2ccco2)CC1 (centres undefined) | 1.48 | – |
| CCN1C(=O)c2ccccc2Sc2ccc(NC(=O)Cc3ccc(OC)cc3)cc21 | -3.35 | – |
| COc1cc(/C=N/Nc2nn3cnnc3c3ccccc23)cc(OC)c1OC | – | 10.3 µM (active) |
| NC(=O)C1CCN(C(=O)COc2cccc3cccnc23)CC1 | -5.39 | – |
| Cc1ccc(CCNC(=O)Cn2c(-c3cccs3)cc3cc(F)ccc32)cc1 | – | 18.4 µM (active) |
| Cc1ccc(NC2=C(c3ccc(C(F)(F)F)cc3)C(=O)c3ccccc32)cc1F | – | 8.2 µM (active) |
| CC(=O)c1c(C)[nH]c(C(=O)COc2ccc3c(C)cc(=O)oc3c2)c1C | – | 16.4 µM (active) |
| CCOc1ccc(CN2CCCN(C)CC2)cc1 | -17.7 | – |
| S=C(NCCc1ccccc1)N1CCCCC1 | -3.98 | – |
| Clc1ccc(Cn2ncc3c(NCc4cccnc4)ncnc32)cc1 | – | 20.6 µM (active) |
| Cc1ccc(-c2cc(-c3coc4ccccc4c3=O)c3c(n2)-c2cc(Cl)ccc2OC3)cc1 | 0.49 | – |
| CCOc1cccc(C(=O)Nc2nnc(-c3cccs3)s2)c1 | 2.99 | – |
| CN(CCC(=O)Nc1cc(S(=O)(=O)N(C)C)ccc1Cl)CC(=O)Nc1ccc(F)cc1 | 5.34 | – |
| CCc1cccc(C)c1NS(=O)(=O)c1ccc(-c2cc(C)no2)s1 | – | 0.411 µM (active) |
| CCC(c1nnnn1C1CCCC1)N(Cc1cccs1)Cc1cc2cccc(C)c2[nH]c1=O (centres undefined) | – | 20.6 µM (active) |
| CC1CCCN(Cc2c(O)ccc3c(=O)c(Oc4ccc(C(C)(C)C)cc4)c(C(F)(F)F)oc23)C1 (centres undefined) | -18.6 | – |
| NC(=O)CSc1nnc(NC(=O)c2ccc3ccccc3c2)s1 | -12.1 | – |
| Cc1cccc(N2CCN(C(=O)CCn3c(=O)c4cccn4c4cccnc43)CC2C)c1 (centres undefined) | – | 3.66 µM (active) |
| CCC(=O)Nc1ccc2c(c1)nc(CCN1CCN(c3ccccn3)CC1)n2C | 11.1 | – |
| C=CCc1ccccc1OCC(=O)N/N=C/c1ccccc1OCC | -13.5 | – |
| O=C(Cn1cnc2c(oc3ccccc32)c1=O)Nc1ccc(OC(F)(F)F)cc1 | -14.7 | – |
| COc1ccc(C)cc1-n1nnnc1SCc1nc2ccccc2c(=O)[nH]1 | – | 13 µM (active) |
| Cc1nc2ccccc2cc1O | -22.8 | – |
| CCN(CC)C(=O)CSc1nc2ccccc2n1CC(=O)N1CCN(c2ccccc2OC)CC1 | -26.7 | – |
| Cc1cc(/C=N/Nc2ccc([N+](=O)[O-])cn2)c(C)n1-c1cccc(C(=O)O)c1 | -21.9 | – |
| CCOC(=O)c1c(NC(=S)Nc2ccccc2)sc2c1CCN(C)C2 | -6.24 | – |

| Compound | activity change, negative = growth inhibition [%] | Potency |
| --- | --- | --- |
| O=C(Nc1ccc2nc3n(c(=O)c2c1)CCCC3)c1ccc(Cl)nc1 | – | inactive |
| O=[N+]([O-])c1ccc2c(c1)C(N1CCOCC1)/C(=C/C1(O)CCCCC1)O2 (centres undefined) | 1.25 | – |
| CC1(C)C=C2[C@H]3CC[C@@H]4[C@@]5(C)CCC(=O)C(C)(C)[C@@H]5CC[C@@]4(C)[C@]3(C)CC[C@@]2(C(=O)O)CC1 | – | 5.17 µM (active) |
| COC(=O)c1cc(-c2cccs2)nc2ccccc12 | 1.15 | – |
| O=[N+]([O-])c1ccccc1/C=C/CN1CCC(O)CC1 | -8.2 | – |
| COC(=O)COc1cccc2c(=O)n(CC(=O)NCc3ccccc3)ccc12 | – | 1.84 µM (active) |
| COc1ccc(N(Cc2cc3cc(OC)ccc3[nH]c2=O)S(C)(=O)=O)cc1 | -13.5 | – |
| O=C(CN1C(=O)/C(=C\c2ccc(C(F)(F)F)cc2)Sc2ccccc21)NCc1ccco1 | – | 18.4 µM (active) |
| Fc1ccc2cnc(-c3ccccc3)cc2c1 | -40.8 | – |
| COCCn1c(=O)c(CCc2ccccc2)nc2cnc(N3CCNCC3)nc21 | -6.9 | – |
| CC1(C)Cc2ccccc2-c2[nH]c(=S)[nH]c(=O)c21 | 9.69 | – |
| CN(Cc1ccccc1)C(=O)[C@@H]1CCCN1C(=O)[C@@H]1CCCN1C(=O)c1c(F)cccc1F | 1.59 | – |
| CC1Cc2[nH][nH]c(=O)c2C(C2CC2)O1 (centres undefined) | -8.46 | – |
| COc1cccc(CN(C)CC(=O)NCc2ccccc2Cl)c1OC | -23.4 | – |
| CN(C)S(=O)(=O)c1ccc(NC(=O)N2CCOCC2)cc1 | -5.71 | – |
| CCOc1cc(NC(=S)NCCCOC)c(OCC)cc1NC(=O)c1ccco1 | -14.1 | – |
| CCOc1ccc(/C(O)=C2\C(=O)C(=O)N(c3ccc(OC)cc3)C2c2ccccc2[N+](=O)[O-])cc1 (centres undefined) | -12.9 | – |
| COc1cc(N2C(=O)CSC2=S)cc(OC)c1OC | -18.5 | – |
| O=C(NCCc1ccccc1)C(=O)NCC(c1ccco1)S(=O)(=O)c1ccccc1 (centres undefined) | -27.8 | – |
| CCCN(CCC)S(=O)(=O)c1ccc(C(=O)Nc2sc3c(c2C(=O)OC)CCN(CC)C3)cc1 | – | 16.4 µM (active) |
| O=C(CCn1nnc2ccccc2c1=O)N[C@@H](Cc1c[nH]c2ccccc12)C(=O)O | 14.2 | – |
| COc1ccc(N2CCN(C(C)=C3C(=O)c4ccccc4C3=O)CC2)cc1 | -17.9 | – |
| COc1ccc(C2(O)C(=O)Nc3ccccc32)cc1 (centres undefined) | 5.89 | – |
| C[C@H](CO)N1C[C@H](C)[C@@H](CN(C)S(=O)(=O)c2ccc(F)cc2)Oc2c(NC(=O)Nc3ccccc3)cccc2C1=O | -28.6 | – |
| COc1cccc(N2CC(C(=O)NCc3n[nH]c(=O)c4ccccc34)CC2=O)c1 (centres undefined) | -27.9 | – |
| CC(NS(=O)(=O)c1ccc(OCC(=O)N2CCCC2)cc1)c1ccccc1 (centres undefined) | -4.52 | – |

| Compound | activity change, negative = growth inhibition [%] | Potency |
| --- | --- | --- |
| COc1cc(-c2noc(-c3ccc(N4CCCC4)c([N+](=O)[O-])c3)n2)cc(OC)c1OC | -2.73 | – |
| CCCNC(=O)c1cc(C2CCCCN2S(=O)(=O)c2ccc(C#N)cc2)on1 (centres undefined) | -6.93 | – |
| CCOc1ccc(N(Cc2ccccc2)C(=O)c2nc(SCC)ncc2Cl)cc1 | – | 29.1 µM (active) |
| O=C(COC(=O)c1ccc(F)cc1)Nc1nc2ccc([N+](=O)[O-])cc2s1 | -14 | – |
| [2H]C(CCOS(N)(=O)=O)c1ccccc1 (centres undefined) | -11.5 | – |
| Cn1nc(C(F)(F)F)c(C(=O)Nc2cccc(C(F)(F)F)c2)c1SCc1ccc(Cl)cc1 | – | 16.4 µM (active) |
| CC1=C(C(=O)N2CCOCC2)CC(CC(=O)NCCN2CCOCC2)C(=O)N1CCC1=CCCCC1 (centres undefined) | -24.6 | – |
| Cc1ccc(S(=O)(=O)N2CCOCC2)cc1NC(=O)c1ccncc1 | -10.9 | – |
| Oc1ccc2c(c1)OCC1c3cc4c(cc3OC21)OCO4 (centres undefined) | 6.48 | – |
| CCC(=O)N1CCc2cc(S(=O)(=O)NC(Cc3ccccc3)C(=O)NCc3ccc(C)cc3)ccc21 (centres undefined) | -22.3 | – |
| CCCCN(CC)C(=O)C1CCCN(S(=O)(=O)c2cccc3nsnc23)C1 (centres undefined) | – | 25.9 µM (active) |
| CC[C@@H](C)[C@H](NC(=O)CCc1c(C)c2cc3c4c(oc3c(C)c2oc1=O)CCCC4)C(=O)O | -12.7 | – |
| CCn1c(C(C)NC(=O)c2ccc(C)cc2)n[nH]c1=S (centres undefined) | -6.68 | – |
| COc1ccc(CCNC(=O)CCCn2c(=O)c3ccccc3n(Cc3ccc(F)cc3Cl)c2=O)cc1OC | 4.7 | – |
| CS(=O)(=O)c1ccc2nc(NC(=O)c3ccc(N4CCCC4=O)cc3)sc2c1 | -2.13 | – |
| Cc1cc(C(=O)N/N=C/c2ccccc2[N+](=O)[O-])c(C)o1 | -1.02 | – |
| CN(CC(O)COc1ccc(S(=O)(=O)N2CCOCC2)cc1Cl)C1CCCCC1 (centres undefined) | -8.6 | – |
| COc1ccc(CNC(=O)COC(=O)C2=Cc3ccccc3OC2)cc1 | 5.53 | – |
| C[C@H]1CN([C@@H](C)CO)C(=O)CCCn2nncc2CO[C@@H]1CN(C)S(=O)(=O)c1cccc(C#N)c1 | 23 | – |
| CCCS(=O)(=O)NC(=O)C1(C)CCN(C(=O)c2sccc2C)C1 (centres undefined) | 2.03 | – |
| Cc1cc(C)cc(NC(=O)c2cccc(NC(=O)C3C4CC5OC(=O)C3C5C4)c2)c1 (centres undefined) | -4.86 | – |
| Cc1ccc(OCC(=O)Nc2ccc(N3CCN(C(=O)c4ccco4)CC3)cc2)c(C)c1 | – | 16.4 µM (active) |
| COc1c(N2CCN(C(=S)Nc3ccccc3F)C(C)C2)c(F)cc2c(=O)c(C(=O)O)cn(C3CC3)c12 (centres undefined) | -27.8 | – |
| CN1C(=O)c2[nH]nc(-c3ccc(F)cc3)c2C1c1ccccn1 (centres undefined) | -21.5 | – |
| CCOC(=O)c1ccc(NC(=O)CSc2ncccn2)cc1 | -27.6 | – |
| O=C(c1ccc(F)c(S(=O)(=O)N2CCOCC2)c1)N(CCc1ccccc1)Cc1ccccc1 | – | 14.6 µM (active) |

From PubChem BioAssay AID686979 (National Center for Advancing Translational Sciences (NCATS), 2013)
